Results taken from PubChem BioAssay AID1159580 (chemical genetic matrix, 2015).
Values joined by “and” are separate entries in the source; they are usually repeats but may differ in a detail not shown here. Identical values can stand only once. Hit rate of the full screen: of about 5,500 compounds, about 2,000 (36%) were called active. Inconclusive results (about 18%) are left out. No stated cut-off is given here; in the data, active means normalized growth mostly below about 0.91 (no sharp cut-off); inconclusive means no clear call, values can overlap the other calls; inactive means mostly above about 0.92. Some of the results follow.

Test: chemical genetic growth profiling, strain panel (AID 1159580);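 further: tested at 20 µM; growth read once vehicle control cultures reached saturation at 30 °C; 1 = growth at the plate median or of vehicle wells; lower values mean less growth of the strain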
Conditions: S. cerevisiae deletion strains, growth OD

Measured: normalized growth

C=C[C@H]1CN2CC[C@H]1C[C@H]2[C@H](O)c1ccnc2ccccc12
inactive: locus YAL013W, strain DEP1, hits give low values 1.01 | locus YAL021C, strain ccr4, hits give low values 1 | locus YAL026C, strain drs2, hits give low values 0.995 | locus YAL030W, strain snc1, hits give low values 0.997 | locus YBL061C, strain skt5, hits give low values 0.995 | locus YBR009C, strain hhf1, hits give low values 0.992 | locus YBR021W, strain FUR4, hits give low values 1.01 | locus YBR023C, strain chs3, hits give low values 0.992 | locus YBR171W, strain sec66, hits give low values 1 | locus YBR229C, strain ROT2, hits give low values 1.01 | locus YBR231C, strain swc5, hits give low values 0.984 | locus YBR279W, strain paf1, hits give low values 1 | locus YCL011C, strain gbp2, hits give low values 1.01 | locus YCL016C, strain dcc1, hits give low values 0.994 | locus YCL029C, strain bik1, hits give low values 0.969 | locus YCL061C, strain MRC1, hits give low values 0.983 | locus YCL069W, strain vba3, hits give low values 1.01 | locus YCR088W, strain abp1, hits give low values 1 | locus YDL005C, strain med2, hits give low values 0.997 | locus YDL035C, strain GPR1, hits give low values 0.986 | locus YDL040C, strain nat1, hits give low values 0.999 | locus YDL074C, strain BRE1, hits give low values 1.04 | locus YDL101C, strain DUN1, hits give low values 0.988 | locus YDL134C, strain PPH21, hits give low values 1 | locus YDL185W, strain tfp1, hits give low values 0.965 | locus YDL192W, strain arf1, hits give low values 0.979 | locus YDR001C, strain nth1, hits give low values 0.986 | locus YDR069C, strain doa4, hits give low values 1.01 | locus YDR101C, strain arx1, hits give low values 0.985 | locus YDR137W, strain rgp1, hits give low values 1.02 | locus YDR150W, strain NUM1, hits give low values 0.966 | locus YDR159W, strain sac3, hits give low values 0.949 | locus YDR162C, strain NBP2, hits give low values 1.01 | locus YDR195W, strain ref2 0.959 | locus YDR297W, strain sur2, hits give low values 1 | locus YDR318W, strain mcm21, hits give low values 0.989 | locus YDR334W, strain swr1, hits give low values 1 | locus YDR335W, strain msn5, hits give low values 0.993 | locus YDR388W, hits give low values 0.979 | locus YDR392W, strain spt3, hits give low values 0.999 | locus YDR502C, strain sam2, hits give low values 0.979 | locus YEL003W, strain gim4, hits give low values 0.995 | locus YEL037C, strain rad23, hits give low values 0.993 | locus YEL061C, strain CIN8 (second series), hits give low values 0.999 | locus YEL061C, strain CIN8, hits give low values 1 | locus YER015W, strain faa2, hits give low values 1 | locus YER016W, strain bim1, hits give low values 0.975 | locus YER110C, hits give low values 0.976 | locus YER111C, strain swi4, hits give low values 1.01 | locus YER155C, strain BEM2 (second series), hits give low values 0.977 | locus YER155C, strain BEM2, hits give low values 0.98 | locus YER167W, strain BCK2, hits give low values 1.01 | locus YFR010W, strain ubp6, hits give low values 1.01 | locus YGL078C, strain dbp3, hits give low values 0.985 | locus YGL086W, strain mad1, hits give low values 0.99 | locus YGL167C, strain pmr1, hits give low values 0.987 | locus YGL173C, strain kem1, hits give low values 0.977 | locus YGL227W, strain vid30, hits give low values 1 | locus YGL240W, strain doc1, hits give low values 0.984 | locus YGL248W, strain PDE1, hits give low values 1.01 | locus YGL253W, strain hxk2, hits give low values 1 | locus YGR078C, strain PAC10, hits give low values 1.01 | locus YGR135W, strain pre9, hits give low values 0.974 | locus YGR229C, strain SMI1, hits give low values 1.02 | locus YGR252W, strain gcn5, hits give low values 0.982 | locus YHR013C, strain ard1, hits give low values 1 | locus YHR027C, strain rpn1, hits give low values 0.997 | locus YHR030C, strain SLT2, hits give low values 1 and 0.969 | locus YHR079C, strain IRE1 (second series), hits give low values 0.986 | locus YHR079C, strain IRE1, hits give low values 0.968 | locus YHR094C, strain hxt1, hits give low values 0.973 | locus YHR129C, strain ARP1, hits give low values 1.01 | locus YHR142W, strain chs7, hits give low values 1 | locus YHR200W, strain rpn10, hits give low values 0.981 | locus YIL066C, strain RNR3, hits give low values 1 | locus YIL073C, strain SPO22, hits give low values 0.927 | locus YIL125W, strain kgd1, hits give low values 0.994 | locus YIR030C, strain dcg1, hits give low values 0.979 | locus YJL092W, strain hpr5, hits give low values 0.999 | locus YJL095W, strain BCK1 (second series), hits give low values 0.998 | locus YJL095W, strain BCK1, hits give low values 1.04 and 0.962 | locus YJL115W, strain asf1, hits give low values 1 | locus YJL129C, strain trk1, hits give low values 0.988 | locus YJL134W, strain LCB3, hits give low values 0.995 | locus YJL154C, strain vps35, hits give low values 1 | locus YJL164C, strain tpk1, hits give low values 1.01 | locus YJL166W, strain qcr8, hits give low values 0.95 | locus YJL168C, strain set2, hits give low values 0.986 | locus YJL187C, strain SWE1 (second series), hits give low values 0.977 | locus YJR043C, strain POL32, hits give low values 1.01 | locus YJR066W, strain TOR1, hits give low values 0.942
